From PubChem BioAssay (EPA / NIEHS)
Calls of active or inactive are those of the source. How the source made its calls: active means hit-call score of the fitted dose curve at least 0.9, where 1 is the maximum; inactive means score below 0.9.

Test: CCTE_Shafer_MEA_dev_per_burst_spike_percent: CCTE's Neural Network Formation Assay for Percent of Spikes in a Burst, Shafer Lab (AID 2284032)
Protocol: CCTE_Shafer_MEA_dev assay is conducted using Axion Biosystems 48 well microelectrode array (MEA) plates and Maestro recording system. Each well of the MEA plate contains a grid of 16 microelectrodes embedded in the culture surface. Electrically active cells, such as neurons, can be cultured over the electrodes, and electrical activity in these cells can be recorded extracellularly. The spontaneous firing of neurons is captured from each electrode on a microsecond timescale providing both temporally and spatially precise data. […] The CCTE_Shafer_MEA_dev assay uses primary cultures of rat cortical neurons. Recordings are made on days post-plating 5, 7, 9 and 12. As these cultures mature over time, neural networks develop functional activity and form cohesive networks in which electrical activity can be highly coordinated. CCTE_Shafer_MEA_dev_per_burst_spike_percent is 1 of 19 assay components of the CCTE_Shafer_MEA_dev assay. It measures the percentage of spikes (action potential firings) in a single-electrode burst (temporally-clustered group of spikes) as the total number spikes in bursts divided by the total number of spikes during a recording in a microelectrode array (MEA) using Axion Biosystems Maestro 768 channel amplifier with the AxIS adaptive spike detector. The percent of spikes in bursts is averaged across the actively bursting electrodes to report a well-mean value. To collapse across multiple recordings made on days post-plating 5, 7, 9 and 12, the trapezoidal area-under-the-curve of the component is calculated.Data from the assay component CCTE_Shafer_MEA_dev_per_burst_spike_percent was analyzed into 1 assay endpoint. This assay endpoint, CCTE_Shafer_MEA_dev_per_burst_spike_percent, was analyzed in the negative analysis fitting direction relative to DMSO as the negative control and baseline of activity. Using a type of functional reporter, gain or loss-of-signal activity can be used to understand electrical activity.
On the day prior to culture, each well was coated thoroughly with 150 uL of 0.05% polyethyleneimine (PEI, Sigma Cat P3143) in 50 mM HEPES (Sigma Cat H7523) at a pH of 8. The plate was incubated at 37C for one hour. PEI was rinsed out with 500 uL of sterile water three times. Plates were stored at 4C until the day of culture. This culture was plated at a seeding density of 1.5 x 10^5 cells/well on a 48-well MEA plate, prepared as described above. Cells were administered via a 25 uL media/laminin ([…]; Sigma Cat L2020-1MG) drop directly onto the microelectrode array, as adding the cells with the laminin results in better attachment than pre-coating with laminin. After 2 hours, an additional 475 uL of cortical media was added and the cells returned to the incubator. Exposure starts at day 0 of plating and is continued over twelve days of network development until the experiment is terminated. Cells are fed with fresh medium on DIV 5 and 9, following the recordings on those days. The entire volume of media in the well is exchanged and any vehicle or compound treatment is renewed. Complete details are found in OP-NHEERL/ISTD/SBB/TJS/2015-03-r0 (available on request, email shafer.tim@epa.gov). Measurement of the electrical activity is non-invasive, and recordings can be made from the same plate over multiple different days of the culture. In cortical neurons, this allows for the measurement of extracellular action potentials over the period during which networks form in the MEA plate.
In the case of `O=P(O)(O)OCCC(F)(F)C(F)(F)C(F)(F)C(F)(F)C(F)(F)C(F)(F)F`, the outcome is reported as “inactive”. With `CC(C)(C)C(=O)CC(=O)C(F)(F)C(F)(F)C(F)(F)F` the AC50 was 23.5 µM (active). In the case of `FC(F)(F)C(F)(F)CNCC(F)(F)C(F)(F)F`, the outcome is reported as “inactive”. With `O=C(O)C(F)(F)C(F)(F)C(F)F` the outcome was “inactive”. For `OC[C@@H](O)[C@@H](O)[C@H](O)[C@@H](O)CO`, the outcome was “inactive”. In the case of `O=C(O)C=C(C(F)(F)F)C(F)(F)F`, the outcome is reported as “inactive”. With `O=C(O)C(F)(F)C(F)(F)C(F)(F)C(F)(F)C(F)(F)C(F)(F)C(F)(F)C(F)(F)C(F)(F)C(F)F` the outcome was “inactive”. With `CC(CCl)OP(=O)(OC(C)CCl)OC(C)CCl` (stereo not drawn) the outcome was “inactive”. In the case of `O=C(O)C(F)(F)C(F)(F)C(F)(F)C(F)(F)C(F)(F)C(F)(F)C(F)(F)C(F)(F)Cl`, the outcome is reported as “inactive”. For `FC(F)(F)C(F)(F)C(F)(F)C(F)(F)C(F)(F)C(F)(F)CC1CO1` (stereo not drawn), the outcome was “inactive”. For `O=C(O)C(F)(F)C(F)(F)C(F)(F)F`, the outcome was “inactive”. For `O=S(=O)(OCC(F)F)C(F)(F)F`, the outcome was “inactive”. For `FC(F)(F)C(F)(F)C(F)(F)C(F)(F)C(F)(F)CCI`, the AC50 was 22.2 µM (active). In the case of `OCCCC(F)(F)C(F)(F)C(F)(F)F`, the outcome is reported as “inactive”. For `OCC(F)(F)C(F)(F)C(F)(F)C(F)F`, the outcome was “inactive”. For `N=C(N)C(F)(F)C(F)(F)C(F)(F)C(F)(F)C(F)(F)C(F)(F)C(F)(F)F`, the outcome was “inactive”. With `NC(=O)C(F)(F)C(F)(F)C(F)(F)C(F)(F)F` the outcome was “inactive”. In the case of `C=CC(=O)OCC(F)(F)C(F)(F)C(F)(F)C(F)(F)COC(=O)C=C`, the AC50 is reported as 4.76 µM (active). In the case of `COC(=O)CCC(F)(F)C(F)(F)C(F)(F)C(F)(F)F`, the outcome is reported as “inactive”. With `O=S(=O)(OCCOC(F)(F)F)C(F)(F)F` the outcome was “inactive”. In the case of `OCC(F)(F)C(F)(F)C(F)(F)C(F)(F)C(F)(F)C(F)F`, the outcome is reported as “inactive”. In the case of `OCC(F)(F)C(F)(F)C(F)(F)F`, the outcome is reported as “inactive”. In the case of `Cc1ccc(S(=O)(=O)OCC(F)(F)C(F)(F)C(F)(F)C(F)(F)C(F)(F)C(F)F)cc1`, the outcome is reported as “inactive”.
